From PubChem BioAssay AID1159580 (chemical genetic matrix, 2015)
In all, about 5,500 compounds went through this assay and about 2,000 (36%) were called active. Another 18% or so got no clear call; they are omitted. Rule as the data show it: active = normalized growth mostly below about 0.91 (no sharp cut-off); inconclusive = no clear call, values can overlap the other calls; inactive = mostly above about 0.92. Some of the results follow.

Assay: chemical genetic growth profiling, strain panel (AID 1159580);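 also: tested at 20 µM; growth read once vehicle control cultures reached saturation at 30 °C; 1 = growth at the plate median or of vehicle wells; lower values mean less growth of the strain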
Conditions: S. cerevisiae deletion strains, growth OD
[1] = locus YAR019C, strain CDC15, stronger effect = lower value
[2] = locus YBL105C, strain PKC1, stronger effect = lower value
[3] = locus YBR135W, strain CKS1, stronger effect = lower value
[4] = locus YBR136W, strain MEC1, stronger effect = lower value
[5] = locus YBR160W, strain CDC28, stronger effect = lower value
[6] = locus YDL017W, strain CDC7, stronger effect = lower value
[7] = locus YDL028C, strain MPS1, stronger effect = lower value
[8] = locus YDL101C, strain DUN1, stronger effect = lower value
[9] = locus YDL108W, strain KIN28, stronger effect = lower value
[10] = locus YDL132W, strain cdc53, stronger effect = lower value
[11] = locus YDL214C, strain PRR2, stronger effect = lower value
[12] = locus YDR052C, strain DBF4, stronger effect = lower value
[13] = locus YDR054C, strain cdc34, stronger effect = lower value
[14] = locus YDR226W, strain ADK1, stronger effect = lower value
[15] = locus YDR477W, strain SNF1, stronger effect = lower value
[16] = locus YER123W, strain YCK3, stronger effect = lower value
[17] = locus YER133W, strain GLC7, stronger effect = lower value
[18] = locus YFL009W, strain cdc4, stronger effect = lower value
[19] = locus YFL029C, strain CAK1, stronger effect = lower value
[20] = locus YFR003C, strain YPI1, stronger effect = lower value
[21] = locus YFR019W, strain FAB1, stronger effect = lower value
[22] = locus YFR028C, strain CDC14, stronger effect = lower value
[23] = locus YGR040W, strain KSS1, stronger effect = lower value
[24] = locus YGR052W, strain FMP48, stronger effect = lower value
[25] = locus YGR092W, strain DBF2, stronger effect = lower value
[26] = locus YHR030C, strain SLT2, stronger effect = lower value
[27] = locus YHR079C, strain IRE1, stronger effect = lower value
[28] = locus YHR082C, strain KSP1, stronger effect = lower value
[29] = locus YHR205W, strain SCH9, stronger effect = lower value
[30] = locus YIL147C, strain SLN1, stronger effect = lower value
[31] = locus YJL095W, strain BCK1, stronger effect = lower value
[32] = locus YJL128C, strain PBS2, stronger effect = lower value
[33] = locus YJL157C, strain FAR1, stronger effect = lower value
[34] = locus YJR016C, strain ILV3, stronger effect = lower value
[35] = locus YJR066W, strain TOR1 (second series), stronger effect = lower value
[36] = locus YJR066W, strain TOR1, stronger effect = lower value
[37] = locus YKL048C, strain ELM1, stronger effect = lower value
[38] = locus YKL067W, strain YNK1, stronger effect = lower value
[39] = locus YKL101W, strain HSL1, stronger effect = lower value
[40] = locus YKL193C, strain SDS22, stronger effect = lower value
[41] = locus YKL203C, strain TOR2, stronger effect = lower value
[42] = locus YLR113W, strain HOG1, stronger effect = lower value
[43] = locus YLR133W, strain CKI1, stronger effect = lower value
[44] = locus YLR403W, strain SFP1, stronger effect = lower value
[45] = locus YML070W, strain DAK1, stronger effect = lower value
[46] = locus YMR001C, strain CDC5, stronger effect = lower value
[47] = locus YMR205C, strain PFK2 (second series), stronger effect = lower value
[48] = locus YMR277W, strain FCP1, stronger effect = lower value
[49] = locus YNL006W, strain LST8, stronger effect = lower value
[50] = locus YNL020C, strain ARK1, stronger effect = lower value
[51] = locus YNL161W, strain CBK1, stronger effect = lower value
[52] = locus YNL183C, strain NPR1, stronger effect = lower value
[53] = locus YNL207W, strain RIO2, stronger effect = lower value
[54] = locus YNL222W, strain SSU72, stronger effect = lower value
[55] = locus YNL307C, strain MCK1 (second series), stronger effect = lower value
[56] = locus YOL078W, strain AVO1, stronger effect = lower value
[57] = locus YOL136C, strain PFK27, stronger effect = lower value
[58] = locus YOR061W, strain CKA2, stronger effect = lower value
[59] = locus YOR119C, strain RIO1, stronger effect = lower value
[60] = locus YOR231W, strain MKK1, stronger effect = lower value
[61] = locus YOR329C, strain SCD5, stronger effect = lower value
[62] = locus YPL031C, strain PHO85, stronger effect = lower value
[63] = locus YPL153C, strain RAD53, stronger effect = lower value
[64] = locus YPL204W, strain HRR25, stronger effect = lower value
[65] = locus YPL209C, strain IPL1, stronger effect = lower value
[66] = locus YPL256C, strain CLN2, stronger effect = lower value
[67] = locus YPR025C, strain CCL1, stronger effect = lower value
[68] = locus YPR106W, strain ISR1, stronger effect = lower value
[69] = locus YPR111W, strain DBF20, stronger effect = lower value
[70] = strain NNK1, stronger effect = lower value
[71] = strain TSCII, stronger effect = lower value

Measured: normalized growth

Cc1ccc(Nc2ccnc3cc(Cl)ccc23)cc1F
active: [26] 0.826
inactive: [1] 0.997 | [2] 0.993 | [3] 0.995 | [4] 0.995 | [5] 0.988 | [6] 1 | [7] 0.991 | [8] 0.992 | [9] 0.995 | [10] 0.987 | [11] 0.942 | [12] 0.991 | [13] 0.985 | [14] 0.997 | [15] 0.946 | [16] 0.918 | [17] 0.96 | [18] 0.983 | [19] 0.986 | [20] 0.996 | [21] 0.943 | [22] 0.989 | [23] 0.945 | [24] 1.06 | [25] 0.973 | [27] 0.96 | [28] 1 | [29] 0.915 | [30] 0.992 | [31] 0.905 | [32] 0.935 | [33] 0.965 | [34] 0.998 | [35] 0.946 | [36] 0.967 | [37] 0.943 | [38] 0.937 | [39] 0.951 | [40] 0.997 | [41] 0.977 | [42] 0.924 | [43] 0.94 | [44] 0.951 | [45] 0.947 | [46] 0.995 | [47] 0.956 | [48] 0.995 | [49] 1.01 | [50] 0.943 | [51] 1 | [52] 0.936 | [53] 0.997 | [54] 1 | [55] 0.918 | [56] 0.997 | [57] 0.934 | [58] 0.978 | [59] 1.04 | [60] 0.972 | [61] 0.996 | [62] 0.947 | [63] 0.938 | [64] 0.927 | [65] 0.998 | [66] 0.92 | [67] 0.99 | [68] 0.994 | [69] 0.976 | [70] 0.981 | [71] 0.99

Fc1cc(I)ccc1Nc1ccnc2cc(Cl)ccc12
inactive: [1] 0.977 | [2] 0.975 | [3] 0.981 | [4] 0.989 | [5] 0.978 | [6] 0.977 | [7] 0.979 | [8] 0.981 | [9] 0.986 | [10] 0.986 | [11] 0.911 | [12] 0.968 | [13] 0.974 | [14] 0.993 | [15] 0.949 | [16] 0.901 | [17] 0.948 | [18] 0.978 | [19] 0.98 | [20] 0.991 | [21] 0.943 | [22] 0.981 | [23] 0.918 | [24] 1.06 | [25] 0.954 | [27] 1 | [28] 0.974 | [29] 0.93 | [30] 0.981 | [31] 0.939 | [32] 0.978 | [33] 0.954 | [34] 0.975 | [35] 0.953 | [36] 0.958 | [37] 0.94 | [38] 0.934 | [39] 0.932 | [40] 0.991 | [41] 0.976 | [42] 0.915 | [43] 0.933 | [44] 0.95 | [45] 0.933 | [46] 0.985 | [47] 0.937 | [48] 0.984 | [49] 0.998 | [50] 0.912 | [51] 0.983 | [52] 0.957 | [53] 0.984 | [54] 0.996 | [55] 0.91 | [56] 0.981 | [57] 0.925 | [58] 0.966 | [59] 1.02 | [60] 0.95 | [61] 0.986 | [62] 0.911 | [63] 0.923 | [64] 0.912 | [65] 0.983 | [66] 0.951 | [67] 0.986 | [68] 0.973 | [69] 0.972 | [70] 0.973 | [71] 0.982
active: [26] 0.841
